Records with an inconclusive call do not appear. Unmarked numbers belong to inactive results. Activity calls are given as the source filed them. Calls come from the whole dose curve; as a rule, active = well fitted inhibition curve with a large enough effect; inconclusive = small, poorly fitted or top-dose-only effect; inactive = flat fitted curve, though single readings scatter.
Target: Luciferin 4-monooxygenase (Photinus pyralis) (UniProt P08659)
Test: qHTS Assay for Inhibitors of Firefly Luciferase from the GSK Published Protein Kinase Inhibitor Set
Conditions: purified firefly luciferase, luminescence inhibition; series mostly up to 57.5 µM; activity change, negative = inhibition: at the top concentration
Summary of the method: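 Purified P. pyralis luciferase, 10nM, with 10uM D-luciferin and 10uM ATP in 50mM Tris acetate pH 7.5, 10mM Mg acetate, 0.01% Tween-20, 0.05% BSA. Titration ~60uM to 300pM; luminescence read after about 5 min.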
% is set by controls: 0 for no effect and ±100 for the full control effect; potency is the fitted concentration of half-maximal effect.

Luciferin 4-monooxygenase (Photinus pyralis), sequence (P08659 whole entry, looked up): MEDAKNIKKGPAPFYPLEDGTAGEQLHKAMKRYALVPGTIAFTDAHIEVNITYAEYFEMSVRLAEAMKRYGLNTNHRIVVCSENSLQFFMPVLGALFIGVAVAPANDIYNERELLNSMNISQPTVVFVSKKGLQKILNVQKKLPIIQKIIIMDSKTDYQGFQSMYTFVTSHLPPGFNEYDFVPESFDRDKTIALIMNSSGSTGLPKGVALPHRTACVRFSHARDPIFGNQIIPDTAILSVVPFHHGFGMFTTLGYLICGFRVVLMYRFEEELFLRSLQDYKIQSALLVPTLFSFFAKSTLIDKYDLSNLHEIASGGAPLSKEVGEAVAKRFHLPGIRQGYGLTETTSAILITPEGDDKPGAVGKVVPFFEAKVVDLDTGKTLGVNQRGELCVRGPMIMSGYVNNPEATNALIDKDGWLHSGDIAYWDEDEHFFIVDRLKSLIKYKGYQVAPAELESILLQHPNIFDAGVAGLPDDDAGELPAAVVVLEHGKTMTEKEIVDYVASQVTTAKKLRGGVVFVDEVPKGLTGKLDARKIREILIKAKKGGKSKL

First: Fc1cccc(COc2ccc(Nc3ncnc4cc(-c5ccc[nH]5)sc34)cc2Cl)c1
Second: CS(=O)(=O)CCNCc1cc(-c2cc3c(Nc4ccc(OCc5cccc(F)c5)c(Cl)c4)ncnc3s2)cs1
The “activity change, negative = inhibition” value of the first is higher: -9.56% for the first, -10.2% for the second.

Compared with COc1ccc(-c2nn3ncccc3c2-c2ccnc(Nc3ccc(F)c(F)c3)n2)cc1, COc1cccc(Nc2nccc(-c3cnn4ncccc34)n2)c1 is higher in “activity change, negative = inhibition” value: 1.64% for the first, 4.6% for the second.

Compared with CC(C)c1ccc2c(N=Nc3ccc(S(N)(=O)=O)cc3)c(O)[nH]c2c1, CC(C)COC(=O)c1ccc2[nH]c(O)c(C=Nc3ccc(S(N)(=O)=O)cc3)c2c1 is higher in “activity change, negative = inhibition” value: -12.5% for the first, 4.05% for the second.

Compared with CCn1c(-c2nonc2N)nc2ccc(F)cc21, CCn1c(-c2nonc2N)nc2c(C#CC(C)(C)O)ncc(OCC3CCCN3)c21 (stereo unspecified) is lower in “activity change, negative = inhibition” value: 12.3% for the first, -25.6% for the second.

First: Cc1cc(O)cc(C)c1C=Cc1cncc(C(N)=O)c1
Second: CCCNc1cccc(-n2ncc3c(NN=Cc4ccncc4)ncnc32)c1
The “activity change, negative = inhibition” value of the first is higher: -0.957% for the first, -12.7% for the second.

Compared with N#Cc1cccc(Nc2nccc(-c3cnn4ncccc34)n2)c1, CS(=O)(=O)CCN(CC#N)Cc1ccc(-c2ccc3ncnc(Nc4ccc(OCc5cccc(F)c5)c(Cl)c4)c3c2)o1 is higher in “activity change, negative = inhibition” value: 6.81% for the first, 8.94% for the second.

First: CNC(=O)c1sc(-n2cnc3cc(OC)c(OC)cc32)cc1OCc1ccccc1C(F)(F)F
Second: COc1cc(N2CCN(C(C)C)CC2)ccc1Nc1nc(Nc2cccc(F)c2C(=O)O)c2cc[nH]c2n1
The “activity change, negative = inhibition” value of the first is higher: 6.52% for the first, 0.459% for the second.

With CNC(=O)c1cncc(C=Cc2c(Cl)cccc2Cl)c1 the Potency was 16.3 µM (active).
With OCCCNc1nccc(-c2c(-c3ccc(F)cc3)nn3cc(C(F)(F)F)ccc23)n1 the Potency was 32.6 µM (active).

Source: PubChem BioAssay AID652016 (National Center for Advancing Translational Sciences (NCATS), 2013)
